Measured values: the supplement of paper PMC3842684

Key:
[1] = system: P. falciparum NF54-pfs16-GFP early (I-III) stage gametocytes; test: relative % inhibition of viable gametocyte number; higher = more gametocytocidal; conditions: stage: early (I-III) gametocyte, incubation 72 h
Method in brief: (§1)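 In 384-well poly-D-lysine imaging plates, NF54 pfs16-GFP gametocytes (magnet-isolated, early I/IIa on day 2 or late on day 8; 10% parasitaemia, 0.1% haematocrit) received compound in duplicate at 5 or 0.5 µM. Plates stood 72 h at 37°C in 5% CO2 and 5% O2, then overnight with MitoTracker Red before confocal imaging, where elongated GFP objects with MitoTracker signal above cut-off counted as viable. Relative inhibition was calculated against vehicle and positive-control wells on the same plate.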

[2] = system: P. falciparum NF54-pfs16-GFP late (IV-V) stage gametocytes; test: as above; conditions: stage: late (IV-V) gametocyte, incubation 72 h
Method in brief: as §1

| Structure (SMILES) | relative % inhibition ([1]; 0.5 µM) [%] | relative % inhibition ([1]; 5 µM) [%] | relative % inhibition ([2]; 0.5 µM) [%] | relative % inhibition ([2]; 5 µM) [%] |
| --- | --- | --- | --- | --- |
| COc1ccc2sc(N(Cc3cccnc3)C(=O)c3ccc(C#N)cc3)nc2c1 | 9.23 | 7.65 | -14.5 | 8.48 |
| Cc1ccnc(NC(c2cccc(OCc3ccccc3)c2)c2ccc3cccnc3c2O)c1 (stereo not drawn) | 14.9 | 96.4 | 9.51 | 57.2 |
| COc1ccc(Br)cc1C1Nc2ccc3ccccc3c2C2=C1C(=O)CC(c1ccccc1)C2 (stereo not drawn) | 27.7 | 70.3 | 2.99 | 16.2 |
| Cc1ccc(-c2cc(C(=O)Nc3ccc(S(=O)(=O)N4CCCCC4)cc3)[nH]n2)c(O)c1 | 18 | 51 | -1.52 | 2.43 |
| CCC(c1ccccc1)c1nn2c(-c3cccs3)nnc2s1 (stereo not drawn) | -3.13 | -13.5 | 8.5 | 12.4 |
| CCOc1ccc(-c2nonc2NC(=O)c2cccc(C)c2)cc1OCC | 31.4 | 94.4 | 27.6 | 18.4 |
| CC(NCc1ccccc1)c1cc(Cl)ccc1O (stereo not drawn) | 15.7 | 89.5 | 15.3 | 53.3 |
| N=c1n(CCN2CCCCC2)c2ccccc2n1CC(O)c1cccc(Br)c1 (stereo not drawn) | 6.75 | 94.5 | 25.5 | 55.6 |
| Oc1c2c(nc3cc(-c4ccccc4)nn13)CCCC2 | 3.76 | -0.467 | -4.66 | 57.1 |
| CCOc1cc2c(cc1OCC)C(c1cc(Cl)ccc1O)NCC2 (stereo not drawn) | 13 | 102 | 19 | 26.7 |
| O=C(CCl)NCCOc1ccc(Cl)cc1Cl | 24 | 9.39 | 8.06 | 5.3 |
| COc1ccc(C2NCCc3c2[nH]c2ccccc32)cc1CN1CCN(c2ccc(F)cc2)CC1 (stereo not drawn) | 18.2 | 90 | 8.16 | 58 |
| CCOc1ccc2c(c1)CN(Cc1ccc(Cl)cc1)CO2 | 15.1 | 84.1 | 16.2 | 41.4 |
| CCOc1ccc2nc(C)cc(Nc3ccc(Br)cc3)c2c1 | 38.4 | 58.5 | 14.7 | 57.1 |
| O=C(CSc1nccn2nc(-c3ccccc3)cc12)Nc1cc(C(F)(F)F)ccc1Cl | 3.61 | -9.64 | 15.1 | -0.775 |
| O=[N+]([O-])c1ccc(C=NNc2nc3ccccc3[nH]2)cc1 | 26.8 | 59.1 | -1.37 | -1.1 |

| Structure (SMILES) | relative % inhibition ([1]; 0.5 µM) [%] | relative % inhibition ([1]; 5 µM) [%] | relative % inhibition ([2]; 0.5 µM) [%] | relative % inhibition ([2]; 5 µM) [%] |
| --- | --- | --- | --- | --- |
| CC(=O)NCCc1nc2ccccc2n1Cc1ccc(C(C)C)cc1 | 8.03 | 50.5 | -8.38 | 2.88 |
| Cc1ccc(N2C(=O)C3C(C2=O)C2(c4ccccc4)C(=O)C3(c3ccccc3)C(c3ccccc3)=C2c2ccccc2)cc1 (stereo not drawn) | 20.5 | 53.3 | 45.4 | 58.1 |
| O=C(NC1CCN(Cc2ccccc2)CC1)c1cc(C(=O)NC2CCN(Cc3ccccc3)CC2)cc(C(=O)NC2CCN(Cc3ccccc3)CC2)c1 | 20.3 | 82 | 0.475 | 31.9 |
| Cc1c(C)n(CC(O)CNC2CCCCC2C)c2ccccc12 (stereo not drawn) | 41.6 | 98.7 | 34.2 | 54.5 |
| COc1ccc(C(=O)Nc2ccc3nc(N4CCCCC4)cc(C)c3c2)cc1OC | -8 | 7.62 | 3.3 | 51.2 |
| Cc1ccc(-c2cc3c(nn2)-c2ccccc2C3=O)cc1 | 2.74 | 95 | 102 | 70.6 |
| COc1ccccc1N1C(=N)SC(=Cc2ccc(OCc3ccccc3F)cc2)C1=O | 2.18 | 25.8 | 32.6 | 69.4 |
| CC(C)c1ccc(CNCC(O)c2ccccc2)cc1 (stereo not drawn) | 5.28 | 89.6 | 17.3 | 39.8 |
| COCCN(C(=O)Cc1cccs1)C(C(=O)NCc1ccc(OC)cc1)c1ccc(C(C)C)cc1 (stereo not drawn) | 25.1 | 5.52 | 13.7 | -1.94 |
| CC(C)(C)c1ccc(C2CC3=Nc4ccccc4N(C(=O)c4ccccc4Cl)C(c4ccc(F)cc4)C3=C(O)C2)cc1 (stereo not drawn) | 20 | 80.4 | 60.8 | 89.9 |
| Nc1ccc(-c2nc3cc(Oc4ccc(Oc5ccc6[nH]c(-c7ccc(N)cc7)nc6c5)cc4)ccc3[nH]2)cc1 | 13.7 | 98 | 13.4 | 32.9 |
| COc1ccc(CN2CCCC(C(=O)c3ccc(C(F)(F)F)cc3)C2)c(O)c1 (stereo not drawn) | -2.13 | 93.7 | 14.8 | 16.7 |
| CCOc1ccc(C2N(C)c3ccccc3N2C)cc1 | 5 | 15.9 | -6.22 | -12.5 |
| O=C(NC(c1ccccc1)c1ccc2cccnc2c1O)c1ccccc1 (stereo not drawn) | 31.4 | 95.3 | 35.8 | 86.9 |
| O=C(Nc1cccc(C2=NCCN2)c1)Nc1cccc(C2=NCCN2)c1 | 9.97 | 6.29 | 10.7 | -30.3 |
| COc1cc(OC)c(N(C)C(=O)c2cc3c(s2)-c2ccccc2S(=O)(=O)C3)cc1Cl | 52.2 | 93.9 | 28.5 | 44.6 |
